# The list is a sample of the results.
# aSyn 5UTR act – Activators via SNCA 5'UTR binding, MLPCN. activity score, % (tested at 7.5 µM), hits read low. 300,000 tested, 7.1% active. alpha-synuclein 5'UTR reporter, activators screen; in the data active = activity score below about -60%
# An asterisk follows results filed as active.
SMILES,aSyn 5UTR act
CN(C)S(=O)(=O)c1ccc(C(=O)NCCOc2ccc(F)cc2)cc1,-99*
Cc1ccc(NC(=O)Nc2ccccc2)nc1,-119*
CCCCCCc1cc2cc(C(=O)Nc3ccccc3)c(=O)oc2cc1O,92
COc1ccc(-c2nnc3c4ccccc4c(C)nn23)cc1,-206*
O=C(Nc1nc2ccsc2c(=O)s1)c1ccc(F)cc1,-158*
COc1cccc(Nc2nc(-c3cccnc3)cs2)c1,-173*
COCc1nc(-c2ccc(-c3ccc(OC)cc3)nc2OC)no1,-123*
COc1cc(-c2ccccc2)nc(N)n1,-117*
O=C(CCc1nnc(-c2ccc3c(c2)OCO3)o1)N1CCC(c2ccc(F)cc2)C1 (stereo unspecified),-104*
CCCN(C(=O)c1ccco1)c1nnc(-c2ccccc2C)s1,-89*
Cc1ccn(-c2ccc(NC(=O)c3cccs3)cc2)n1,-63*
Nc1nc(NC(=O)c2ccco2)nn1-c1ccccc1,-66*
O=C(Nc1ccc([N+](=O)[O-])cc1)Nc1ccc2c(c1)OCCO2,-92*
O=C(COC(=O)c1ccccc1Cc1ccccc1)Nc1ccc(SC(F)F)cc1,-109*
O=C(NCC(O)c1ccccc1)c1ccc(Cl)c(S(=O)(=O)N2CCCC2)c1 (stereo unspecified),-96*
Cc1cccc(-c2nnc(SCC(=O)N3CCOCC3)o2)c1,-70*
CCOc1ccc(NC(=O)c2ccccc2SC)cc1,-110*
Cc1ccc(C(=O)Nc2cccc(C(F)(F)F)c2)cc1Nc1ncnc2nc[nH]c12,78
COc1ccc(/C=C2\SC(=S)N(CC3CCCO3)C2=O)cc1 (stereo unspecified),-89*
NC(=O)COc1ccc2cc(-c3ccc(F)cc3)c(=O)oc2c1,-75*
COc1cc(C(=O)Nc2ccccc2C(=O)Nc2ccccn2)cc(OC)c1OC,-67*
Cc1ccsc1/C=N/Nc1nc(=O)[nH]nc1C,-85*
COCc1nc2oc3ccc(C)cc3c(=O)c2cc1C(=O)OC,-270*
COc1ccc(NC(=O)c2cccc(F)c2)cc1Cl,-206*
Nc1[nH]n(-c2ccccc2)c(=O)c1N=Nc1ccccc1,-138*
SMILES,aSyn 5UTR act
COc1cc(/C=C/C(=O)c2cccc([N+](=O)[O-])c2)cc(OC)c1OC,-62*
COCCNC(=O)/C(C#N)=C/c1cc(C)n(-c2ccc(C)cc2)c1C,-133*
CCOC(=O)c1cnc(SCCc2ccccc2)nc1N,-102*
O=C(Nc1ccccc1F)c1ccc(Cn2cc(Cl)cn2)cc1,-84*
COc1ccccc1Nc1ncc(-c2cccs2)s1,-177*
CCOC(=O)c1nn(-c2ccc(C)c(C)c2)cc1O,-141*
Cc1ccccc1NCc1nc2ccccc2n1C,-126*
COc1cccc2c1C(=O)c1c(O)c3c(c(O)c1C2=O)C[C@](O)(C(C)=O)C[C@H]3O[C@@H]1C[C@@H](N)[C@@H](O)[C@@H](C)O1,111
CCC(C)c1ccc(NC(=O)c2[nH]c(C)c(C(C)=O)c2C)cc1 (stereo unspecified),-149*
COc1ccc(-c2cc(C(=O)Nc3cc(C)ccc3O)no2)cc1,-132*
CCN(CC)S(=O)(=O)c1cccc(C(=O)N[C@H](C(=O)Nc2nc3ccc(F)cc3s2)C(C)C)c1,-83*
c1ccc(-c2ccc(-c3csnn3)cc2)cc1,-131*
C=CCNC(=O)c1ccc(CN(c2ccc(OCC)cc2)S(=O)(=O)c2ccc(C)cc2)cc1,-93*
Cc1cccc(-n2ncc3c(Nc4ccc(F)cc4)ncnc32)c1,-108*
CC(=O)Nc1ccc2nc(NC(=O)c3ccco3)sc2c1,-96*
COc1ccc(C(=O)CSc2nnn(-c3cccc(NC(C)=O)c3)n2)cc1,-119*
COc1ccc2cc(C(=O)C3CCCN(C(=O)CCc4ccccn4)C3)ccc2c1 (stereo unspecified),-93*
CCCCOc1ccc2c(c1)C(=O)c1cc(O)ccc1-2,-209*
CCN(CC)S(=O)(=O)c1ccc(N/N=C/c2ccc(O)cc2O)nc1,90
COC(=O)c1ccc2nc(NC(=O)C3CC3)sc2c1,-146*
COc1ccc(OC)c(NC(=O)c2nc(S(=O)(=O)Cc3ccccc3)ncc2Cl)c1,99
O=C(/C=C/c1cccs1)Nc1nccs1,-97*
c1ccc(-n2ncc3c(NCc4ccco4)ncnc32)cc1,-252*
C(=C\c1ccccn1)/c1cccnc1,-76*
Cc1ccc(C)c(-c2[nH]ncc2CN2CCCC(CO)(Cc3ccccc3C)C2)c1 (stereo unspecified),33
SMILES,aSyn 5UTR act
O=C(Nc1cccc(-c2nnc(-c3ccccc3)o2)c1)C1CC1,-89*
Fc1ccc(Oc2nc(-c3ccccn3)nc3ccccc23)cc1,-95*
CC(C)(C)N1C(=O)c2ccc(C(=O)Nc3ccc(O)cc3)cc2C1=O,-87*
Cc1ccc(-c2cnn(-c3ccccc3)c2N)cc1,-69*
O=C(NCc1ccco1)c1cc2cc3ccc(Cl)cc3nc2o1,-62*
N/C(CS(=O)(=O)c1ccccn1)=N\OC(=O)c1ccccc1Cl,-114*
CCC(=O)Nc1ccc(/C=C(\C(C)=O)C(=O)c2ccccc2)cc1,-77*
O=C(CCCCN1CCCCC1)c1ccc2c(c1)Cc1ccccc1-2,-65*
Cc1ccc2nc(SCC(=O)c3ccccc3)nc(=O)n2c1,-112*
CC(=O)Nc1ccc(S(=O)(=O)N2CCN=C2SCc2ccc(C)cc2)cc1,-72*
CCOc1ccc(Nc2ncnc3c2nnn3Cc2ccccc2)cc1,-79*
COc1ccc(Oc2nccc(-c3ccccc3)c2C#N)cc1,-185*
O=c1oc2ccccc2cc1-c1cn2ccccc2n1,98
COc1ccc2cc3cc(C(=O)NC4CC4)sc3nc2c1,57
Cc1cccc(N=c2oc3cc(O)ccc3cc2C(N)=O)c1,-77*
COc1cc(/C=N/NC(=O)c2ccncc2)ccc1OCC(=O)Nc1cccc([N+](=O)[O-])c1,-111*
Cc1ccc(C(=O)Nc2nc(-c3cccnc3)cs2)o1,-101*
O=C(N/N=C/c1ccc2c(c1)OCO2)c1ccc2c(c1)OCCO2,-136*
CCNC(=O)NC(=O)C(C)Oc1ccc(Br)cc1Br (stereo unspecified),-78*
Clc1nc2ccccc2cc1-c1nnn(-c2ccccc2)n1,-160*
CC/C(=N\Nc1nncc2ccccc12)c1ccc(F)cc1,-190*
CC(=O)Nc1cccc(-c2nnc(-c3ccccc3)o2)c1,-150*
CCOc1ccc(C(=O)Nc2nnc(SCC(=O)NCC3CCCO3)s2)cc1 (stereo unspecified),76
COc1ccc(OCc2cc(C(=O)N(C)CC3CCCCO3)no2)c(Cl)c1 (stereo unspecified),-71*
COc1ccc2nc(NC(=O)c3cccs3)sc2c1,-78*
SMILES,aSyn 5UTR act
COc1ccc(/C=C/C(=O)Nc2cc(C)nn2-c2nc3ccccc3[nH]2)cc1,-85*
O=C(Nc1cccc(Cl)c1)c1cnn2cccnc12,-202*
c1ccc(OCc2nnc(-c3ccccc3)o2)cc1,-129*
CCc1ccc(OCC(=O)NCc2ccco2)c(Br)c1,-70*
O=C(Nc1ccccc1)NC1CCCCCCC1,-106*
CCOc1ccc2nc(NC(=O)CSc3nnc(-c4ccncc4)n3CC3CCCO3)sc2c1 (stereo unspecified),-76*
O=C1NCCN/C1=C\C(=O)c1ccc(Cl)cc1,-109*
CCc1c(C(=O)Nc2nnc(C3CC3)s2)csc1C,-119*
COc1cccc(-c2csc(NC(=O)Nc3ccccc3)n2)c1,-166*
CC(C)c1ccc(C(=O)NN2C(=O)C3CCCCC3C2=O)cc1 (stereo unspecified),-85*
Fc1ccc(-c2nnc(CSc3nnc4ccccn34)o2)cc1,-116*
